Data published in PubChem BioAssay (Tox21).
Several values for one entry are separate records, joined by “and”; a condition that tells them apart may be missing. Equal values may be shown once. Records with an inconclusive call do not appear. Where a call stands in place of a potency, no number is given. A number with no mark means an inactive call. Activity calls are given as the source filed them. Unless noted, the call rests on the fitted dose curve; in most records, active means well fitted curve in the direction sought with a large enough effect in the repeat runs; inconclusive means weak or mixed curves; inactive means no such curve, though single readings can be large; an effect the other way counts as inactive or inconclusive. Positions of bridges follow the written chain, without caps; N, C: chain ends. Non-standard residues stand in square brackets, D forms with d. Residues, ends and D or L forms follow the SMILES beside them. *: point of attachment. X2 = CC[C@H](C)CCCCC(=O)*; Dab = NCC[C@H](N)C(=O)O

Legend:
[1] = qHTS assay to identify aromatase inhibitors - cell viability counter screen (AID 743084);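 further: cells stimulated with testosterone during compound exposure; nearly all actives have a fitted effect of over 55% in size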; further: potency means the concentration at half of the fitted maximal effect
[2] = biological target: Aryl hydrocarbon receptor (Homo sapiens) (UniProt P35869); experiment: qHTS assay to identify small molecule that activate the aryl hydrocarbon receptor (AhR) signaling pathway (AID 743085); further: nearly all actives have a fitted effect of over 15% in size; further: potency means the concentration at half of the fitted maximal effect;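 on activation: HG2L7.5c1 human HepG2 liver cells with stably integrated DRE-driven firefly reporter; series mostly up to about 70 µM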
Summary of the method: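 Luminescence read-out: ONE-Glo reagent, 30 min at room temperature, in HG2L7.5c1 HepG2 reporter cells treated 24 h at 37C. Viability was measured beforehand by CellTiter-Fluor fluorescence after 30 min at 37C.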

[3] = biological target: Peroxisome proliferator-activated receptor gamma (Homo sapiens) (UniProt P37231); experiment: qHTS assay to identify small molecule agonists of the peroxisome proliferator-activated receptor gamma (PPARg) signaling pathway (AID 743094; active means well fitted activation curve with a large enough effect in the signal ratio in the repeat runs, not every such curve was filed as active; the % refers to the signal ratio)
Summary of the method: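 Stably transfected HEK293H cells (GeneBLAzer PPARg UAS-bla) were incubated with test substances for 17 h at 37C after a 5 h pre-incubation; beta-lactamase activity was then detected by FRET substrate fluorescence.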

[4] = qHTS assay to identify small molecule phospholipidosis (PLD) inducers (AID 1259344; active means well fitted curve in the direction sought with a large enough effect; an effect the other way counts as inactive or inconclusive)
Summary of the method: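 HepG2 cells, 900/well, treated with compound plus LipidTOX Red for 24 h at 37 C; amiodarone positive and DMSO negative controls. Fixed with paraformaldehyde/Hoechst, then high-content imaging scored LipidTOX pit count and integrated intensity per well and per cell.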

[5] = biological target: Nuclear receptor subfamily 1 group I member 2 (Homo sapiens) (UniProt O75469); experiment: CYP3A4 induction through human pregnane X receptor (PXR) by small molecules, qHTS assay (AID 1346984); further: nearly all actives have a fitted effect of over 40% in size; further: potency means the concentration at half of the fitted maximal effect
Summary of the method: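 DPX-2 reporter cells; 24h cpd, 37C; Luciferin-IPA 3uM final x3h; One-Glo 30 min RT; lumi read.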

[6] = biological target: Nuclear receptor subfamily 1 group I member 2 (Homo sapiens) (UniProt O75469); experiment: Human pregnane X receptor (PXR) activation by small molecules, qHTS assay (AID 1346985); further: nearly all actives have a fitted effect of over 40% in size; further: potency means the concentration at half of the fitted maximal effect
Summary of the method: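 DPX-2 cells (HepG2 co-transfected with a PXR response element and a CYP3A4-promoter luciferase construct) were seeded at 2,000 per well, rested 5 hr at 37C, then exposed to DMSO-dissolved compounds for 24 hr. Activation was read as luciferase luminescence.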

[7] = qHTS assay to identify small molecule that activate the aryl hydrocarbon receptor (AhR) signaling pathway - cell viability counter screen (AID 743086); further: nearly all actives have a fitted effect of over 45% in size; further: potency means the concentration at half of the fitted maximal effect
Summary of the method: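 HepG2-AhR-luc (HG2L7.5c1) cells, 4000/well, treated 24 h at 37 C with compound; viability measured as CellTiter-Fluor fluorescence after 30 min in the same wells as the luciferase read.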

Sequence of Peroxisome proliferator-activated receptor gamma (Homo sapiens) (P37231 whole entry, looked up): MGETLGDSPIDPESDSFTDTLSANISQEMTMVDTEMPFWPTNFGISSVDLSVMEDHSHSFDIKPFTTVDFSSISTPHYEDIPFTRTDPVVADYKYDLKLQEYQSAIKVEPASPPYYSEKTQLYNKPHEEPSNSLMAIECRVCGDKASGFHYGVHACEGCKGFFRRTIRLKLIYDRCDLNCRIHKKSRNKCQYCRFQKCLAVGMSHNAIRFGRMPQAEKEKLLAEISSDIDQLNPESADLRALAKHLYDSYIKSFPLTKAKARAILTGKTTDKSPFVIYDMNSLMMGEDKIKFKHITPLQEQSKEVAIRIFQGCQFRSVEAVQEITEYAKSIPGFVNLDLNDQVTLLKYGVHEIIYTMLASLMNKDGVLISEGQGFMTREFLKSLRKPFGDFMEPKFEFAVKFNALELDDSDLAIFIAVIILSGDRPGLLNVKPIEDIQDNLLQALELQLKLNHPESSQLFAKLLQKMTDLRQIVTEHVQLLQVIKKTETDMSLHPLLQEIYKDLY
Sequence of Aryl hydrocarbon receptor (Homo sapiens) (P35869 whole entry, looked up): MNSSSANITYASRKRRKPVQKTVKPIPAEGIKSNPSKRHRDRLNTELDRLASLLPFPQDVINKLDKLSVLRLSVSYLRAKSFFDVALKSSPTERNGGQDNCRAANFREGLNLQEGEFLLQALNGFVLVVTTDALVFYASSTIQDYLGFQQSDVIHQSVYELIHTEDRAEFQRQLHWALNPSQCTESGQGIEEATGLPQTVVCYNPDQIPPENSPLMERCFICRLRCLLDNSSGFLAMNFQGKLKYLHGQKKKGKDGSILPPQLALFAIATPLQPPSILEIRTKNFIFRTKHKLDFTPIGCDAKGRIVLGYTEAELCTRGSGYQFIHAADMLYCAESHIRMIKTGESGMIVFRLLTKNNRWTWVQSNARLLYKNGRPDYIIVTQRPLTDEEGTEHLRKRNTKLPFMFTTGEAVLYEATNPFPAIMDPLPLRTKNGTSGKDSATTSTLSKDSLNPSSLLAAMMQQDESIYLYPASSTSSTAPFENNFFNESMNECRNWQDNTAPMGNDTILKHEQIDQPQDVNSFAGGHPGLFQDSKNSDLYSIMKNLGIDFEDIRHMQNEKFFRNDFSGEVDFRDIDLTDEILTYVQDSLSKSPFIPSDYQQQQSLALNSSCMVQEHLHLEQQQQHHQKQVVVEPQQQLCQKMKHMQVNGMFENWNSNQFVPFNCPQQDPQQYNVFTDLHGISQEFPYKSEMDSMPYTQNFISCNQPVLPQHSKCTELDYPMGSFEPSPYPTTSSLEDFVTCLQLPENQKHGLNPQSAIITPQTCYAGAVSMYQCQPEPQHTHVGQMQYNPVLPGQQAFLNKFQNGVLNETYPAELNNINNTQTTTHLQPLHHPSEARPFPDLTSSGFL

Row | Structure (SMILES) | Potency [1] | Potency [2] | Potency [3] | Potency [4] | Potency [5] | Potency [6] | Potency [7] | PLD induction [4]
1 | CC(C)(CO)[C@@H](O)C(=O)NCCCC(=O)O | inactive | inactive | inactive | inactive | inactive | inactive |  | 
2 | O=C(OC[C@H]1O[C@](O)(COC(=O)c2cccnc2)[C@@H](OC(=O)c2cccnc2)[C@@H]1OC(=O)c1cccnc1)c1cccnc1 | inactive | inactive | inactive | inactive | inactive | inactive |  | 
3 | NC(=O)c1ccc[n+]([C@@H]2O[C@H](COP(=O)([O-])OP(=O)(O)OC[C@H]3O[C@@H](n4cnc5c(N)ncnc54)[C@H](O)[C@@H]3O)[C@@H](O)[C@H]2O)c1 | inactive |  | inactive | inactive | inactive | inactive | inactive | 
4 | CN1C(=O)CN2CCc3ccccc3C2c2cc(Cl)ccc21 (stereo not drawn) | inactive | 4.73 µM (active) | inactive | inactive | 3.16 µM (active) | 22.4 µM (active) | inactive | 
5 | COc1ccc(-c2noc(CC(=O)O)c2-c2ccc(OC)cc2)cc1 | inactive | inactive |  | inactive | inactive | inactive | inactive | 
6 | CC1=C(/C=C/C(C)=C/C=C/C(C)=C/C=C/C=C(C)/C=C/C=C(C)/C=C/C2=C(C)C[C@@H](O)CC2(C)C)C(C)(C)C[C@H](O)C1 |  |  |  | inactive | inactive | inactive | inactive | 
7 | O=C(c1cc2ccccc2o1)N1CCN(Cc2ccccc2)CC1 | inactive |  | inactive | inactive | inactive | inactive | inactive | 
8 | CC(NNC(=O)c1ccccc1)c1ccccc1 (stereo not drawn) | inactive | 11.9 µM (active) | inactive | inactive | inactive |  | inactive | 
9 | COC1=C(C(=O)O)N2C(=O)[C@@H](NC(=O)[C@H](N)C3=CCC=CC3)[C@H]2SC1 | inactive | inactive |  | inactive |  |  | inactive | 
10 | NC(=O)C[C@@H](N)C(=O)O | inactive | inactive |  | inactive |  |  |  | 
11 | CCC(C)[C@H]1O[C@]2(C=C[C@@H]1C)C[C@@H]1C[C@@H](C/C=C(\C)[C@@H](O[C@H]3C[C@H](OC)[C@@H](O[C@H]4C[C@H](OC)[C@H](NC(C)=O)[C@H](C)O4)[C@H](C)O3)[C@@H](C)/C=C/C=C3\CO[C@@H]4[C@H](O)C(C)=C[C@@H](C(=O)O1)[C@]34O)O2 (stereo partly drawn) | inactive | inactive |  | inactive |  |  | 11.9 µM (active) and 29.8 µM (active) | 
12 | C#CCC(Cc1cnc2nc(N)nc(N)c2n1)c1ccc(C(=O)N[C@@H](CCC(=O)O)C(=O)O)cc1 (stereo partly drawn) | inactive | inactive |  |  |  |  | inactive | 6.01% [at 0.306 µM]
13 | CCCCCCCCCCCCCCCCCC(=O)[O][Al] | inactive | inactive |  | inactive |  |  | inactive | 
14 | CC[C@H](C)CCCCC(=O)N[C@@H](CCN)C(=O)N[C@H](C(=O)N[C@@H](CCN)C(=O)N[C@H]1CCNC(=O)[C@H]([C@@H](C)O)NC(=O)[C@H](CCN)NC(=O)[C@H](CCN)NC(=O)[C@H](CC(C)C)NC(=O)[C@@H](CC(C)C)NC(=O)[C@H](CCN)NC1=O)[C@@H](C)O (X2-[Dab]T[Dab][Dab][Dab][dL]L[Dab][Dab]T; lactam 4-C) | inactive | inactive |  | inactive |  |  | inactive | 
15 | CCCC(=O)Nc1ncnc2c1ncn2[C@@H]1O[C@@H]2COP(=O)(O)O[C@H]2[C@H]1OC(=O)CCC | inactive | inactive |  | inactive |  |  | inactive | 
16 | Cc1cc(Nc2ccccc2C(=O)O)ccc1Cl | inactive | 26.6 µM (active) |  | inactive |  |  |  | 
17 | COC(=O)[C@H]1[C@H]2C[C@@H]3c4[nH]c5cc(OC)ccc5c4CCN3C[C@H]2C[C@@H](OC(=O)/C=C/c2cc(OC)c(OC)c(OC)c2)[C@@H]1OC | inactive |  | inactive | inactive |  | inactive | inactive | 
18 | CCCCC(F)(F)[C@@]1(O)CC[C@H]2[C@@H](CC(=O)[C@@H]2CCCCCCC(=O)O)O1 | inactive | inactive |  | inactive |  |  | inactive | 
19 | CCC(=O)OCC(=O)[C@@]1(OC(=O)CC)[C@@H](C)C[C@H]2[C@@H]3CCC4=CC(=O)C=C[C@]4(C)[C@@]3(Cl)[C@@H](O)C[C@@]21C | inactive | 10.6 µM (active) |  | inactive |  |  | inactive | 
20 | COC(=O)CCC(=O)CN | inactive | inactive |  | inactive |  |  | inactive | 
21 | CCCCCCC(=O)O[C@H]1CC[C@H]2[C@@H]3CCc4cc(O)ccc4[C@H]3CC[C@]12C | inactive | inactive |  | inactive |  |  |  | 
22 | CC1(C)C2CC[C@]3(C)[C@H](C(=O)C=C4[C@@H]5C[C@@](C)(C(=O)O)CC[C@]5(C)CC[C@]43C)[C@@]2(C)CC[C@@H]1O[C@H]1O[C@H](C(=O)O)[C@@H](O)[C@H](O)[C@H]1O[C@@H]1O[C@H](C(=O)O)[C@@H](O)[C@H](O)[C@H]1O (stereo partly drawn) | inactive | inactive |  |  |  |  | inactive | 0.435% [at 7.66 µM]
23 | CCCC(=O)N1CCCN(c2nc(N)c3cc(OC)c(OC)cc3n2)CC1 | inactive | 5.31 µM (active) |  | inactive |  |  | inactive | 
24 | O=[N+]([O-])c1ccc(Oc2ccc(N=C=S)cc2)cc1 | inactive | inactive |  | inactive |  |  | inactive | 
25 | O.O=C([O-])CC([S-])C(=O)[O-].[Au+].[Na+].[Na+] (stereo not drawn) | inactive | inactive |  | inactive |  |  |  | 
26 | CCC(=O)NS(=O)(=O)c1ccc(-c2c(-c3ccccc3)noc2C)cc1 | inactive | inactive |  | inactive |  |  | inactive | 
27 | C[N+]1(C)CCN(CC(O)(c2ccccc2)C2CCCCC2)CC1 (stereo not drawn) | inactive | inactive |  | inactive |  |  | inactive | 
28 | CO[C@H]1C=CO[C@@]2(C)Oc3c(C)c(O)c4c(O)c(c(/C=N/N5CCN(C6CCCC6)CC5)c(O)c4c3C2=O)NC(=O)/C(C)=C\C=C[C@H](C)[C@H](O)[C@@H](C)[C@@H](O)[C@@H](C)[C@H](OC(C)=O)[C@@H]1C | 23.7 µM (active) | inactive |  | inactive |  |  | 26.6 µM (active) | 
29 | COc1ccc(C2NC(=S)N3C(c4ccc(OC)c(OC)c4)NC(=S)N23)cc1OC (stereo not drawn) | 0.188 µM (active) | inactive |  |  |  |  | 0.211 µM (active) | -4.32% [at 7.66 µM]
